Source: ChEMBL document CHEMBL3988442, “University of Dundee, Small-Polar-MMV Screening Library” (2021)
For some of these results: Entries with a potency or affinity are not part of this list.

Tests used:
Parameters in all cases: scale not given: direction of the effect not stated beside the values
[1] = target: Protein translocase subunit SecA (Escherichia coli (strain K12)) (UniProt P10408); test: Assay to Identify E. coli SecA ATPase Inhibitors; type: functional; conditions: 30 µM
[2] = target: T1, Ubiquitin-activating enzyme e1, putative (Leishmania donovani (strain BPK282A1)) (UniProt E9BSI1); test: Leishmania donovani Ubiquitin Activating Enzyme (LdE1); type: functional; conditions: 30 µM
T1 sequence (whole entry): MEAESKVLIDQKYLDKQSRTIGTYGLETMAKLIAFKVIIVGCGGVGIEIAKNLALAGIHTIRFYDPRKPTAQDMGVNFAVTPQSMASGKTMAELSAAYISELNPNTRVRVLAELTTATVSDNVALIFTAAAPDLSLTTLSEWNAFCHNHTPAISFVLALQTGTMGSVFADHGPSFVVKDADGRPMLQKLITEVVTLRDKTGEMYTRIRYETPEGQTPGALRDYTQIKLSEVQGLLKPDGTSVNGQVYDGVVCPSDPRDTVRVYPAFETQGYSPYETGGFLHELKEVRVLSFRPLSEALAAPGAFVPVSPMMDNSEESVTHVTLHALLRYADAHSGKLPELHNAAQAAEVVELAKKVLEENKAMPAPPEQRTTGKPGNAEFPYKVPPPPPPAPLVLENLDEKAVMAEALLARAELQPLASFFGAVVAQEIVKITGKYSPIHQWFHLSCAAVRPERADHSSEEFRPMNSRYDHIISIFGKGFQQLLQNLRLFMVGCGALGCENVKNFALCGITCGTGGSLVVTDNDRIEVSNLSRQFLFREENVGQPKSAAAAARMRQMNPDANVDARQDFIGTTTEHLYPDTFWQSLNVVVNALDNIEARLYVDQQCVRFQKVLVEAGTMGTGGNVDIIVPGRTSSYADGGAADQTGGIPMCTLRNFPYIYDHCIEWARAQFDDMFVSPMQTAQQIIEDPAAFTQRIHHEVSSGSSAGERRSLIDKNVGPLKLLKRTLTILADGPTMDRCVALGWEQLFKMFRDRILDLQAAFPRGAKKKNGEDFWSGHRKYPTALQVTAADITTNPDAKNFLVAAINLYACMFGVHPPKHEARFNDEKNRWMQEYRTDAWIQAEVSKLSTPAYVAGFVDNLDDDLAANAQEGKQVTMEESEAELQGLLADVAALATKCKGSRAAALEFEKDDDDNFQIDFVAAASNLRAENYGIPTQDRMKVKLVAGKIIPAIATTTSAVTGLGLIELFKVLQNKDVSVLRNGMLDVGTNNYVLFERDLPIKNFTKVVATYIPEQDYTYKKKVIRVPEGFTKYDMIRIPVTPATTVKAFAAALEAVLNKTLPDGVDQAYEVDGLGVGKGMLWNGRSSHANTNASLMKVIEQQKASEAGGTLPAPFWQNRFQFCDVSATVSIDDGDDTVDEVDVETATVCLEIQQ

[3] = target: AMP-activated protein kinase, AMPK (Homo sapiens) (UniProt P54646+O43741+P54619+Q9UGJ0+Q9Y478+Q13131+Q9UGI9); test: AMP-dependent Kinase enzyme assay. An in vitro enzyme assay that detects ADP turnover that is directly proportional to AMPK activity. This uses naive AMPK that is activated during the assay with MK-8722; type: functional; conditions: 30 µM
[4] = target: Sialic acid-binding Ig-like lectin 9 (Homo sapiens) (UniProt Q9Y336); test: Hs-Siglec9 ALPHAscreen SOP 20170721; conditions: 10 µM
Sialic acid-binding Ig-like lectin 9 (Homo sapiens), sequence (Q9Y336 whole entry): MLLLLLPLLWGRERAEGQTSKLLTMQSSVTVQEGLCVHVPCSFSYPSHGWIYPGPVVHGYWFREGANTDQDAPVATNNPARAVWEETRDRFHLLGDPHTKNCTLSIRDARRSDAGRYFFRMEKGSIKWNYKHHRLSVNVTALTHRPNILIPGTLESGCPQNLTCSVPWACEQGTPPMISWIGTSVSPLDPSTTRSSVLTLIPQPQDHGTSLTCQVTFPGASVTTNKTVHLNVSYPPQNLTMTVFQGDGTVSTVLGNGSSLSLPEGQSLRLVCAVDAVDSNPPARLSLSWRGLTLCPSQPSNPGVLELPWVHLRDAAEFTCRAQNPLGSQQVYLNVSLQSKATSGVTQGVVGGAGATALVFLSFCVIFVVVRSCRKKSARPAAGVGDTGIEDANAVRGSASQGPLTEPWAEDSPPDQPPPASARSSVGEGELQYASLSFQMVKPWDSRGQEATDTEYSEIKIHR

Trypanosoma cruzi = test: Trypanosoma cruzi phosphomannomutase and mannose-1-phosphate guanylyltransferase assay; type: functional; conditions: 10 µM
[5] = target: T2, Arginase-2, mitochondrial (Homo sapiens) (UniProt P78540); test: in vitro enzyme assay to detect the production of urea directly proportional to the activity of Arginase II; type: functional; conditions: 33.3 µM; also: in the data most compounds retested in dose-response had high values
T2 sequence (whole entry): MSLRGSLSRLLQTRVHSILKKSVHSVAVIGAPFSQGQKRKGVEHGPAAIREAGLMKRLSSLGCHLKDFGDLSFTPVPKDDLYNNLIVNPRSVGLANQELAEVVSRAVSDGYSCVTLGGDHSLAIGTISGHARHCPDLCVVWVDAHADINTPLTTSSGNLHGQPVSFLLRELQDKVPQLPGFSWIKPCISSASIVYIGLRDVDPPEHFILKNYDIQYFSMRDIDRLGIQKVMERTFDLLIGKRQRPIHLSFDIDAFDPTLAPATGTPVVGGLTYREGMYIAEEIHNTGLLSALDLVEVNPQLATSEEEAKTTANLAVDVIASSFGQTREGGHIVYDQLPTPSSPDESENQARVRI

[6] = target: T3, Proteasome subunit beta (Trypanosoma cruzi) (UniProt O96673); test: Trypanosoma cruzi proteasome chymotrypsin-like activity (TcProtChymo) assay.; also: in the data most compounds retested in dose-response had high values; type: functional; conditions: 9.37 µM
T3 sequence (whole entry): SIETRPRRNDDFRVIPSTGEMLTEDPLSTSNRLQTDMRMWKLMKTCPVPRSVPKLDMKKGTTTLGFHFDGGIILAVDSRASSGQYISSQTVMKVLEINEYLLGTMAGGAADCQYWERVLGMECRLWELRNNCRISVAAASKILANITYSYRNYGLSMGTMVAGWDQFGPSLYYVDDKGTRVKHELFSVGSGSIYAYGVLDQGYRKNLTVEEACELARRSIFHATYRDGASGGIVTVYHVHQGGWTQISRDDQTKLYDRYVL

Homo sapiens = species: Homo sapiens; test: To identify inhibition of the IFN signalling (Jak-Stat) pathway via expression of an eGFP reporter gene under the control of an IFN-stimulated response element (ISRE) containing MxA promoter.; type: functional; conditions: 30 µM
[7] = target: T4, Tyrosyl-tRNA synthetase, putative (Trypanosoma cruzi (strain CL Brener)) (UniProt Q4DSP6); test: Trypanosoma cruzi tyrosyl tRNA synthetase (TcYRS) _High Tyrosine SOP; type: functional; conditions: 30 µM; also: in the data most compounds retested in dose-response had high values
T4 sequence (whole entry): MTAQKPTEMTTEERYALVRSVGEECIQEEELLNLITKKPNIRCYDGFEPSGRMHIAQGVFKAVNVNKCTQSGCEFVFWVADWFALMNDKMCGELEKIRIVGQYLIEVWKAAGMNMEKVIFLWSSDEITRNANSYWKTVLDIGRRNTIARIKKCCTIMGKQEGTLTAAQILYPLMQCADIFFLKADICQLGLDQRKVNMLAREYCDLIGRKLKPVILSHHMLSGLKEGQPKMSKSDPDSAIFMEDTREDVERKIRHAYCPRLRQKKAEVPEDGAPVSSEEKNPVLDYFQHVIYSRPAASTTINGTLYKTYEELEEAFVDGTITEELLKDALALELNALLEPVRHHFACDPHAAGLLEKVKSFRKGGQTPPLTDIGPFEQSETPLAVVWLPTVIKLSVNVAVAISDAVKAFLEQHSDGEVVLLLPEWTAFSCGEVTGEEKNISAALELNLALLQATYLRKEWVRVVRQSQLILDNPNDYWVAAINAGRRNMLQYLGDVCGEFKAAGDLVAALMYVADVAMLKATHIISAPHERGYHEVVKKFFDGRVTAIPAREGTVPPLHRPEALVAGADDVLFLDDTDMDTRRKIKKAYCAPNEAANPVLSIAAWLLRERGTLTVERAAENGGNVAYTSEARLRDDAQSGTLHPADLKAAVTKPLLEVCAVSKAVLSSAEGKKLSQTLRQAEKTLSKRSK

[8] = target: T4, Tyrosyl-tRNA synthetase, putative (Trypanosoma cruzi (strain CL Brener)); test: Trypanosoma cruzi tyrosyl tRNA synthetase (TcYRS) SOP; type: functional; conditions: 30 µM
[9] = target: Chromo domain-containing protein 1 (Saccharomyces cerevisiae (strain ATCC 204508 / S288c) (Baker's yeast)) (UniProt P32657); test: ScCHD-1 Enzyme Inhibition Assay; type: functional; conditions: 30 µM; also: in the data most compounds retested in dose-response had high values
Chromo domain-containing protein 1 (Saccharomyces cerevisiae (strain ATCC 204508 / S288c) (Baker's yeast)), sequence (P32657 whole entry, the tested form may be a part): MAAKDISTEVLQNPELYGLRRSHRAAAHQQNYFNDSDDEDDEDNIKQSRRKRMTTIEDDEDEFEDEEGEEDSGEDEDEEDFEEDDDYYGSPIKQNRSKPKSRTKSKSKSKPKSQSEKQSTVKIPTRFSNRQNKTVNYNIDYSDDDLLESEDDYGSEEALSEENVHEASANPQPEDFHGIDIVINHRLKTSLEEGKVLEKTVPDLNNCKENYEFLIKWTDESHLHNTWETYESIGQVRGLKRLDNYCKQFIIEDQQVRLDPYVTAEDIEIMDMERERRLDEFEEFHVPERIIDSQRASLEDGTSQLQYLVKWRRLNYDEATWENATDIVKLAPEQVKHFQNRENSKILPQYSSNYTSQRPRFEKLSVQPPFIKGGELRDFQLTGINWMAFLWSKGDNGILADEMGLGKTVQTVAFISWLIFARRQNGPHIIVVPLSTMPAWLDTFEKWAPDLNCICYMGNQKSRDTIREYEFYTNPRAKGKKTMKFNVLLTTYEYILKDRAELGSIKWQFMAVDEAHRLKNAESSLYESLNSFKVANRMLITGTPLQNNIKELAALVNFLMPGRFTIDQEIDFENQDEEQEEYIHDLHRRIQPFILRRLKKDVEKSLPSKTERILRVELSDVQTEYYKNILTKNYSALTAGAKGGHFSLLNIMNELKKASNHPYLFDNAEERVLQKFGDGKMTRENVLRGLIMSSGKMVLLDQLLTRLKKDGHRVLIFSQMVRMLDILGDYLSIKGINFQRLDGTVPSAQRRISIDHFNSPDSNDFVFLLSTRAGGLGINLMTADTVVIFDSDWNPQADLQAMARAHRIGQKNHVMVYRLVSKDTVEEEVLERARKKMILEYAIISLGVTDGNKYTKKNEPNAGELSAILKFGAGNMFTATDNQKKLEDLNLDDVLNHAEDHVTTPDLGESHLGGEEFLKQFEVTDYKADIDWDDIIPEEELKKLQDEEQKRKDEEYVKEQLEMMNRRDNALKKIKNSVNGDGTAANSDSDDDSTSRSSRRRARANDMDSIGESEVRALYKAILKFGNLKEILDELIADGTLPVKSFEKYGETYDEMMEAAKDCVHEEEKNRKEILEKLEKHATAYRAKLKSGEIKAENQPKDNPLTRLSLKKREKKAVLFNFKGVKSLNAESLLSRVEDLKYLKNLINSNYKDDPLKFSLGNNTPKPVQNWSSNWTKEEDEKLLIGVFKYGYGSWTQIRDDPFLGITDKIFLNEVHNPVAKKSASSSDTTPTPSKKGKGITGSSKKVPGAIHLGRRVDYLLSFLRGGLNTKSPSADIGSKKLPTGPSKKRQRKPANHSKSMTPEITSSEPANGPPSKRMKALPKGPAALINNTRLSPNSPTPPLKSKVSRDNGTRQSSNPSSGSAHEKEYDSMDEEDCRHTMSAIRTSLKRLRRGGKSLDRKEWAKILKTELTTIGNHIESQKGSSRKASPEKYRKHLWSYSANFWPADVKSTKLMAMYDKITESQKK

Protein translocase subunit SecA (Escherichia coli (strain K12)), sequence (P10408 whole entry): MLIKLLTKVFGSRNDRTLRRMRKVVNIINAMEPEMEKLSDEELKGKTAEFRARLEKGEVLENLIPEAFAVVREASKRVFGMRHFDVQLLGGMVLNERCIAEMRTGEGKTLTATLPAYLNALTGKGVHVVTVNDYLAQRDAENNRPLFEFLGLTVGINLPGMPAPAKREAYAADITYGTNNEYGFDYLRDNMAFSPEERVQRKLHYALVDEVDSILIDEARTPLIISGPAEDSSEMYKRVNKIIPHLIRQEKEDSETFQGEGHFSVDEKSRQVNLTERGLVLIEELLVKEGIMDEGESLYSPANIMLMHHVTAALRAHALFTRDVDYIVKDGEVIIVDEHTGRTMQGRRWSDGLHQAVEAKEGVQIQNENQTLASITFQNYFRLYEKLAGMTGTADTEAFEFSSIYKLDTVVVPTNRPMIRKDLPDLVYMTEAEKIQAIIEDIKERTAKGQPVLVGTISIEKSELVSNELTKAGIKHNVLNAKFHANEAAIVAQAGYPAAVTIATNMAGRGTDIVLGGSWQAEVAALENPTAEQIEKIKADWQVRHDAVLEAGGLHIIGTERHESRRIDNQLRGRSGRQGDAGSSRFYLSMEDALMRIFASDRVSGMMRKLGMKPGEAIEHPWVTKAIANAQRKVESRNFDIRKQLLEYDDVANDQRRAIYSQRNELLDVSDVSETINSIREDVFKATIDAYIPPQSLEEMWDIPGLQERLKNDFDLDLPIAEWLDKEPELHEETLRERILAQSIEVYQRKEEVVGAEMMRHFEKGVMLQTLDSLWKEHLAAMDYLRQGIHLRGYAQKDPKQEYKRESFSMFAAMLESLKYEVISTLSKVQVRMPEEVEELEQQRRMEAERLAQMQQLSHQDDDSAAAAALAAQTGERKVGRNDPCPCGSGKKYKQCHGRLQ

| Structure (SMILES) | Percent Effect [1] | Percent Effect [2] | Percent Effect [3] | Percent Effect [4] | Percent Effect (Trypanosoma cruzi) | Percent Effect [5] | Percent Effect [6] | Percent Effect (Homo sapiens) | Percent Effect [7] | Percent Effect [8] | Percent Effect [9] |
| --- | --- | --- | --- | --- | --- | --- | --- | --- | --- | --- | --- |
| Cc1cc(C)n(C2CN(CC(=O)N(C)Cc3ccc(C)o3)C2)n1 | -4.24% | 5.26% | 17.1% | 6.03% | 2.82% | 3.55% | 9.49% | -0.498% | 34% | 28.6% | -4.43% |
| CN(C)S(=O)(=O)N1C[C@@H](Oc2ccccn2)[C@H]2OCCC[C@H]21 | -3.77% | 10.4% | 5.04% | 3.32% | 0.493% | -3.23% | 8.7% | 24.1% | -4.23% | 8.97% | -11.1% |
| COCCNC(=O)[C@H]1CN(c2nnc(C)s2)C[C@H]2OCC[C@@H]12 | -2.67% | 0% | 13.1% | 0.154% | -0.394% | -0.233% | 3.79% | 6.49% | 1.06% | 1.28% | 2.36% |
| CNS(=O)(=O)CCCN1CCCC1c1noc(C2CC2)n1 (stereo not given) | 0.851% | -2.53% | 9.34% | -2.31% | -2.74% | 4.56% | 9.91% | 10.4% | 0.493% | 1.27% | -7.17% |
| Cc1nc(C)n(CC2CCCN2Cc2nc(C3CC3)no2)n1 (stereo not given) | -1.33% | 2.63% | -3.31% | -2.5% | 4.32% | -3.83% | 1.34% | -15.7% | 2.45% | 4.88% | -4.84% |
| CCc1ncncc1C(=O)N1CCCN(Cc2ccc(C)cc2)CC1 | -6.16% | 2.63% | 1.25% | -3.26% | -6.44% | -0.36% | 0.592% | 6.25% | -2.46% | -13.6% | 6.06% |
| O=C1O[C@@H]2CN(Cc3ccccc3)C[C@@H]2N1CCCN1CCOCC1 | -6.39% | 2.67% | -0.894% | 2% | -3.8% | -0.521% | 15.2% | 20% | 4.92% | 11.1% | -5.71% |
| Cc1nccn1CCC1CCCCN1Cc1ccc(N(C)C)nc1 (stereo not given) | -1.41% | 5.33% | -3.72% | -2.2% | -6.91% | 4.69% | 21.4% | 9.79% | 0.546% | 11.1% | -5.71% |
| Cc1ccc2c(c1)c(CNC(=O)C1CCN(C(C)C)CC1)nn2C | 2.34% | 5.41% | -3.84% | -0.447% | -0.579% | -2.38% | 12.9% | -16.3% | 4.76% | 14.6% | -3.28% |
| COc1c(C2CCCN2C(=O)Cc2c(C)noc2C)c(C)nn1C (stereo not given) | -4.91% | 15.2% | -0.162% | 8.65% | 0.661% | 0.38% | 0.0819% | -12.4% | 7.39% | 16.5% | -6.93% |
| Cc1nn(C)c2cn(C(C)C(=O)NCc3cccnc3)nc12 (stereo not given) | -2.07% | 14.7% | -8.7% | 5.87% | 1.77% | -6.16% | 17.9% | 20.4% | -4.23% | 10.3% | -9.99% |
| O=C(C1CCOCC1)N1C[C@@H]2[C@@H](C1)OCC(=O)N2Cc1ccncc1 | -1.9% | -2.74% | -1.14% | 7.63% | 1.19% | -0.399% | 4.2% | 2.13% | 2.08% | -6.17% | -1.66% |
| Cc1nn(C)c(C)c1C1CCCN1Cc1nc(C)c2ccccc2n1 (stereo not given) | -3.55% | 3.8% | 1.88% | -0.0747% | 1.74% | 1.94% | 2.06% | -6.74% | 20.8% | 25.3% | -22.5% |
| CCS(=O)(=O)N1CCC2(CC1)CC(Oc1ccccn1)CO2 (stereo not given) | -0.483% | 10.4% | 4.49% | -1.15% | -5.23% | 7.1% | 11% | 17.8% | 2.12% | 3.85% | -7.08% |
| COc1ccc(NC(=O)Cn2nc(C)c(C)cc2=O)cc1OC | -0.134% | 0% | -0.466% | 23.4% | 5.79% | 20.5% | 8.97% | 2.79% | 0.529% | 9.76% | -7.49% |
| COCCNC(=O)Nc1ccc(-n2cncn2)c(F)c1 | -6.54% | 0% | -12.8% | 0.712% | -4.7% | 0% | 4.51% | 28.2% | 2.45% | 0% | -7.16% |
| Cc1noc(C(C)C)c1C(=O)NCC(c1ccsc1)N(C)C (stereo not given) | -1.69% | 15.2% | 2.11% | -4.7% | -5.19% | -1.52% | 13.3% | 32.5% | 1.48% | 11.4% | -5.47% |
| Fc1ccc(CN2CCCC2Cn2cccn2)c2ncccc12 (stereo not given) | -3.18% | -16.2% | -9.76% | 11.6% | -2.51% | -0.185% | 3.41% | -3.85% | 11.9% | 11% | 7.89% |
| CCS(=O)(=O)N1CCCc2ccc(NC(=O)Cc3ccc(F)cc3)cc21 | 0.369% | 7.79% | -1.04% | -9.41% | -5.82% | 0.645% | 8.53% | 65.4% | -5.29% | -6.41% | -13.3% |
| Cc1cc(C)n(C2CCCN(C(=O)Cc3csc(C)n3)C2)n1 (stereo not given) | -3.62% | 0% | -2.28% | 17.5% | 6.7% | 1.9% | 4.34% | -6.53% | 4.43% | -3.8% | -6.83% |
